# Compounds without any hit were thinned out: in the full panel of roughly 83,000, 20% have a hit.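 Activity criterion: percent growth below 10, measured after cells in 96-well plates were exposed to a single compound concentration for 48 hours.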 A number with no mark means an inactive call. Activity calls are given as the source filed them.
# How the values were obtained:
# Assay in all cases: NCI-60 one-dose screen, 48 h (100 = growth as untreated, 0 = no growth, -100 = all killed)
# Conditions in all cases: 10 µM unless noted
# HCT-15 colon = tested on: HCT-15 colon
# HT29 colon = tested on: HT29 colon
# SNB-75 CNS = tested on: SNB-75 CNS
# SNB-19 CNS = tested on: SNB-19 CNS
# U251 CNS = tested on: U251 CNS
# PC-3 prostate = tested on: PC-3 prostate
# UACC-62 melanoma = tested on: UACC-62 melanoma
# LOX IMVI melanoma = tested on: LOX IMVI melanoma
# SK-MEL-28 melanoma = tested on: SK-MEL-28 melanoma
SMILES,growth (HCT-15 colon),growth (HT29 colon),growth (SNB-75 CNS),growth (SNB-19 CNS),growth (U251 CNS),growth (PC-3 prostate),growth (UACC-62 melanoma),growth (LOX IMVI melanoma),growth (SK-MEL-28 melanoma)
Cc1cc(N2CCCCC2)nc(NC2CCCC(Nc3ccnc4cc(Cl)ccc34)C2)n1 (configuration not stated),-67.6% (active),-59.9% (active),-80.9% (active),-20.7% (active),-97.4% (active),-72.8% (active),-86.2% (active),-84.9% (active),-84% (active)
OCCNc1nccc(N2CCN(c3ccnc4cc(Cl)ccc34)CC2)n1,51.3%,45.7%,71.3%,88.9%,86%,72.2%,71.4%,–,–
CCCCN(CCCC)CCCn1c(-c2ccccc2)ccc1-c1ccccc1,55.3%,33.1%,83.4%,83.4%,58.3%,48%,82.4%,68.7%,–
CC(=O)NCC1c2c(n(C)c3c(Cl)c(Cl)ccc23)C(=O)NC1(C)C (configuration not stated),102%,108%,87.7%,102%,94.7%,91%,94.4%,95%,–
O=c1cc(/C(=C2/C=CC=N2)c2ccc[nH]2)c2cc(Cl)ccc2o1,35.1%,47.9%,24.6%,25.7%,14.4%,38.9%,42.9%,34.3%,–
CCOC(=O)c1sc(Nc2ccc(Cl)cc2)nc1C,13.1%,4.65% (active),-11.2% (active),37%,13.5%,14.2%,–,–,–
Clc1ccc2c(NCCNc3nc(N4CCOCC4)nc4ccccc34)ccnc2c1,15.2%,-69.2% (active),-94.4% (active),5.66% (active),-93.1% (active),34%,-64.9% (active),-83.5% (active),–
Nc1nc2ccc3[nH]ncc3c2c2c1CCCC2,3.93% (active),5.02% (active),-46.9% (active),8.98% (active),8.3% (active),3.35% (active),10.9%,-9.24% (active),9.47% (active)
COc1cccc(NC(=O)c2sc3nc(C)c(C(C)=O)cc3c2N)c1,35.9%,38.7%,22.7%,40.2%,33.7%,47.8%,26.7%,47.2%,71%
CCOc1cc2ncc(C#N)c(Nc3ccc(OCc4cccc(F)c4)c(Cl)c3)c2cc1NC(=O)CCCCC1CCSS1 (configuration not stated),97%,86.8%,97.8%,105%,82.5%,83.9%,89%,79.5%,101%
Nc1nc2ncc(CCNc3ccc(C(=O)O)cc3)nc2c(=O)[nH]1,102%,97.5%,110%,111%,109%,92.4%,111%,102%,118%
CC(C)(C)c1cc(/C=N\NC(=O)/C=C/C=C/c2ccc3c(c2)OCO3)c(O)c(C(C)(C)C)c1,63.7%,92%,31.9%,85.5%,84%,69.1%,71.5%,61.7%,85.8%
CCOC(=O)c1c(C(=O)OCC)c2cc(-c3ccn4c(C(=O)c5ccccc5)c(C(=O)OCC)c(C(=O)OCC)c4c3)ccn2c1C(=O)c1ccccc1,95.6%,97.3%,84.1%,100%,99.7%,80.6%,85.2%,85.1%,113%
Cc1cc(N2CCCCCC2)nc(NC2CCCC(Nc3ccnc4cc(Cl)ccc34)C2)n1 (configuration not stated),-87.4% (active),-82.9% (active),-78.7% (active),-54.5% (active),-94.8% (active),-88.1% (active),-84.3% (active),-93.1% (active),-83.5% (active)
O=c1ccccc(-c2ccc(Br)cc2)c1O,26.3%,21.9%,31.4%,13%,9.54% (active),29.5%,-49.3% (active),4.54% (active),23.2%
O=CNc1ccc2c(c1)Cc1cccc(NC=O)c1-2,91.8%,96.2%,90.7%,102%,95.1%,95.2%,72.1%,90.5%,112%
Clc1ccc2c(NCCCNc3nc(-n4ccnc4)nc4ccccc34)ccnc2c1,87%,75.1%,71.1%,92.1%,83.5%,73.3%,94.3%,82.1%,93.1%
C=C1C(=O)O[C@H]2[C@H]1CC/C(COC(=O)c1cc3cc(OC)ccc3[nH]1)=C\CC[C@@]1(C)O[C@@H]21,-43.5% (active),-83.4% (active),-68.5% (active),-64.3% (active),-97.7% (active),-71.5% (active),-90.6% (active),-91% (active),-80.8% (active)
CCN=C1C=CC(=C(c2ccc(N)cc2)c2ccc(N(CC)CC)c(C)c2)C=C1,7.26% (active),5.82% (active),-28.4% (active),11.5%,-19% (active),-5.29% (active),-36.6% (active),-56.2% (active),-19.1% (active)
C=CC(COC(c1ccccc1)(c1ccccc1)c1ccccc1)N(CC)CC (configuration not stated),16.7%,14.6%,73%,82.1%,52.5%,47.9%,44.8%,49.5%,59.4%
O=C1c2cc3c(cc2-c2c1c1ccc(F)cc1c(=O)n2C[C@H](O)[C@H](O)[C@H](O)CO)OCO3,0.724% (active),-4.15% (active),-36.9% (active),2.14% (active),-22.4% (active),6.99% (active),-70.4% (active),-33.5% (active),-30.6% (active)
CCNC(=O)Oc1ccc(/C(=C(\C)c2ccc(Cl)cc2)c2ccc(OCCN(CC)CC)cc2)cc1,1.8% (active),-23.2% (active),45.2%,59.2%,21.1%,31.4%,-68.3% (active),-59% (active),-62.3% (active)
COc1cc2c(cc1-c1c(C)noc1C)ncc1nc(C3CCC(F)(F)CC3)n([C@H](C)COC(F)F)c12,16.8%,17.3%,37%,47.7%,46.8%,33.1%,17.8%,14.8%,54.4%
CCOC(=O)c1c(C)oc2ncnc(N3CCN(C(=S)Nc4ccccc4)CC3)c12,90.6%,102%,80.5%,96.5%,89.7%,91.8%,87.2%,90.7%,107%
CC(C)(C)CC(C)(C)c1ccc(OCCOCC[N+](C)(C)Cc2ccccc2)cc1,95.2%,-50.5% (active),-26% (active),-89% (active),-88.5% (active),-13.9% (active),-98.5% (active),-29.4% (active),-67% (active)
CN(C)c1ccc(NC(=O)c2ccc(/C=C/C(=O)c3ncc[nH]3)cc2)cc1,16.2%,11.6%,68.7%,28.3%,11.8%,68.1%,70.5%,14.7%,95.3%
COc1cc2c(cc1OC)C(Sc1ccc(SC)cc1)c1c(nc(N)c(C#N)c1N)O2 (configuration not stated),-71.5% (active),-55.2% (active),-54.5% (active),-77.9% (active),-99.3% (active),-75.8% (active),-61.3% (active),-96.3% (active),-55.5% (active)
CC1=C[C@H]2c3c(c(O)c(O)c4oc(-c5ccccc5)cc(=O)c34)[C@H](c3cc(O)c(O)c4oc(-c5ccccc5)cc(=O)c34)[C@H]2C(C)(C)C1,11.3%,9.18% (active),-8.01% (active),11.9%,2.66% (active),5.35% (active),-46.3% (active),-86.5% (active),8% (active)
CC(C)C[C@@H](NC(=O)[C@@H](Cc1ccccc1)NC(=O)c1cnccn1)B1Oc2ccc(C[C@H](NC(=O)[C@H](Cc3ccc4c(c3)OB([C@@H](CC(C)C)NC(=O)[C@@H](Cc3ccccc3)NC(=O)c3cnccn3)O4)NC(=O)[C@@H](N)CC3CCC4OB([C@@H](CC(C)C)NC(=O)[C@@H](CC5CCCCC5)NC(=O)C5CNCCN5)OC4C3)C(=O)NCCCC[C@@H]3NC(=O)[C@@H](Cc4ccccc4)NC(=O)[C@H](CC(=O)O)NC(=O)CNC(=O)[C@H](CCCNC(=N)N)NC3=O)cc2O1 (some centres not stated),-49.1% (active),-61.9% (active),-64% (active),-24.7% (active),-58.4% (active),-48.4% (active),-73.8% (active),-87.9% (active),-31.7% (active)
